Measurements published in the supplement of paper PMC11732987, “Enantioselective OTUD7B fragment discovery through chemoproteomics screening and high-throughput optimisation” (Communications Chemistry, 2025).

Tests used:
Assay in all cases: log2 ratio of Biotin-Ahx-Ub-VS probe labelling (fragment/DMSO); higher = less target engagement (more negative = stronger competition), active = hit call of the paper (q ≤ 0.05, log2 ratio ≤ -1)
Conditions in all cases: compound concentration: 200 uM; treatment time: 3 h
USP9X = USP9X (UniProt Q93008)
In short: (§1)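 Using Biotin-Ahx-Ub-VS at 0.5 µM final for 1 h, DUBs were labelled in HEK293T lysate (495 µg per sample) that had first been treated in triplicate with fragment at 200 µM or vehicle for 3 h. NeutrAvidin enrichment, LysC and trypsin digestion and diaPASEF LC-MS/MS followed. Spectronaut label-free quantities were global-median-normalised. Values are average log2 fragment/vehicle ratios by unpaired t-test, using proteins with ≥2 unique peptides.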

UniProt O00487 = target: UniProt O00487
In short: as §1

UniProt O00507 = target: UniProt O00507
In short: as §1

UniProt P51784 = target: UniProt P51784
In short: as §1

UniProt Q5T2D3 = target: T1, UniProt Q5T2D3
T1 sequence (whole entry): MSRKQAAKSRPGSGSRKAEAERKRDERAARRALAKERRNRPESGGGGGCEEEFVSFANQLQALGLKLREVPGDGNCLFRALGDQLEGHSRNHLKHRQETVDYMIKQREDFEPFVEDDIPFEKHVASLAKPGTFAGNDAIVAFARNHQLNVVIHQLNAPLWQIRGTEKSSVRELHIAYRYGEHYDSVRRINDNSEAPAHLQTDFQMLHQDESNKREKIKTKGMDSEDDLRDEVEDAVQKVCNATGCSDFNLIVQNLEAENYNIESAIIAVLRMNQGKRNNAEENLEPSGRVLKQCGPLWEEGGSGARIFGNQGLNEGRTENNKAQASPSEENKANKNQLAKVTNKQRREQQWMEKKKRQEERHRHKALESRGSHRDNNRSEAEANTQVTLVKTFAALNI
In short: as §1

UniProt Q8TE49 = target: T2, UniProt Q8TE49
T2 sequence (whole entry): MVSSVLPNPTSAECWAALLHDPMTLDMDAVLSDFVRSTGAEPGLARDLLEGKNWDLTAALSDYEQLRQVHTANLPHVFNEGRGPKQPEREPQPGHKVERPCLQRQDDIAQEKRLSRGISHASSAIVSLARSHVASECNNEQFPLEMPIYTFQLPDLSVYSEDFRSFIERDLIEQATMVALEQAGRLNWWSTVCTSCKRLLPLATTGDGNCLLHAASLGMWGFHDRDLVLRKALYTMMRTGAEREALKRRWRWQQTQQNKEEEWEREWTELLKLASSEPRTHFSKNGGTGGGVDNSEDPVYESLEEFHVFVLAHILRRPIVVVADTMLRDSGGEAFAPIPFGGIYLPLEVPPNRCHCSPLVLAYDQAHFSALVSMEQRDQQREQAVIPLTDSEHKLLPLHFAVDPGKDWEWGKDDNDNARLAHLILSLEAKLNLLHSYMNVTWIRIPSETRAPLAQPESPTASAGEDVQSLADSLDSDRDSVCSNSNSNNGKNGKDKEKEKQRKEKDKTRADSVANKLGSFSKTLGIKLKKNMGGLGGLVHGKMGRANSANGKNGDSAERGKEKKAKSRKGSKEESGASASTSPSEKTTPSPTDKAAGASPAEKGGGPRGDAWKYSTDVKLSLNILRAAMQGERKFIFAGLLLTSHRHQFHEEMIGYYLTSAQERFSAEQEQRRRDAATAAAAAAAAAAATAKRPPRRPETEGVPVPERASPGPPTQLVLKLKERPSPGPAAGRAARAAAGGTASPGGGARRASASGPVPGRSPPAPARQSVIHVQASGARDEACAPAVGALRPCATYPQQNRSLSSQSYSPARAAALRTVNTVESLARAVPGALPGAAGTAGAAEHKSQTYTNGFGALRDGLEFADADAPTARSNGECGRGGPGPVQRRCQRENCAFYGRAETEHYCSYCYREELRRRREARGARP
In short: as §1

UniProt Q9P2H5 = target: T3, UniProt Q9P2H5
T3 sequence (whole entry): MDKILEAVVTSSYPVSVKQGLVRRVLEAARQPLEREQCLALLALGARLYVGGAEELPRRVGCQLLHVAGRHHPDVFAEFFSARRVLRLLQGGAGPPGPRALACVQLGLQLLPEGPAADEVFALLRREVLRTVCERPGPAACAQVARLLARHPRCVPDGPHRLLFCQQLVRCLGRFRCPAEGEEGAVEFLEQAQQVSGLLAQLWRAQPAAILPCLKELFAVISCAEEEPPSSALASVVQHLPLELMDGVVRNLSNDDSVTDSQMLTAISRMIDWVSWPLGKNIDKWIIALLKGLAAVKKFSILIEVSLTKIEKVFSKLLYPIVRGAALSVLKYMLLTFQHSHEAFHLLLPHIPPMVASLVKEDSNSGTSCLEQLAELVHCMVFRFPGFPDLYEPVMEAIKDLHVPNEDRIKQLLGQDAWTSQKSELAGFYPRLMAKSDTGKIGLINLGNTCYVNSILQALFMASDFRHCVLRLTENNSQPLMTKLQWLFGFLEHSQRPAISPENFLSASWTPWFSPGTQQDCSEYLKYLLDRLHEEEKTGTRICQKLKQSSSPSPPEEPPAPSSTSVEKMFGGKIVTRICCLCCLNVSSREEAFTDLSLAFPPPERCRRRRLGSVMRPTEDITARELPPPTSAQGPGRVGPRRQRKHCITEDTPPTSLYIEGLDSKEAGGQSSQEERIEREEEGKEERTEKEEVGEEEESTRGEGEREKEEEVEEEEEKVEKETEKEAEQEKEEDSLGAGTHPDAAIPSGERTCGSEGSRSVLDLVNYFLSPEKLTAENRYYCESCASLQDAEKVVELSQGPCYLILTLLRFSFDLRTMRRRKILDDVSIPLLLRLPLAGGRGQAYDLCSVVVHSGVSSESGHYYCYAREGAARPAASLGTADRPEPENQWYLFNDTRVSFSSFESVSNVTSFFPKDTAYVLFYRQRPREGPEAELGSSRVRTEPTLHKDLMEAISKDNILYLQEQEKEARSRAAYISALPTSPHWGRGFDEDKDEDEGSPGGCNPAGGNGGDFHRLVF
In short: as §1

UniProt Q9UGI0 = target: T4, UniProt Q9UGI0
T4 sequence (whole entry): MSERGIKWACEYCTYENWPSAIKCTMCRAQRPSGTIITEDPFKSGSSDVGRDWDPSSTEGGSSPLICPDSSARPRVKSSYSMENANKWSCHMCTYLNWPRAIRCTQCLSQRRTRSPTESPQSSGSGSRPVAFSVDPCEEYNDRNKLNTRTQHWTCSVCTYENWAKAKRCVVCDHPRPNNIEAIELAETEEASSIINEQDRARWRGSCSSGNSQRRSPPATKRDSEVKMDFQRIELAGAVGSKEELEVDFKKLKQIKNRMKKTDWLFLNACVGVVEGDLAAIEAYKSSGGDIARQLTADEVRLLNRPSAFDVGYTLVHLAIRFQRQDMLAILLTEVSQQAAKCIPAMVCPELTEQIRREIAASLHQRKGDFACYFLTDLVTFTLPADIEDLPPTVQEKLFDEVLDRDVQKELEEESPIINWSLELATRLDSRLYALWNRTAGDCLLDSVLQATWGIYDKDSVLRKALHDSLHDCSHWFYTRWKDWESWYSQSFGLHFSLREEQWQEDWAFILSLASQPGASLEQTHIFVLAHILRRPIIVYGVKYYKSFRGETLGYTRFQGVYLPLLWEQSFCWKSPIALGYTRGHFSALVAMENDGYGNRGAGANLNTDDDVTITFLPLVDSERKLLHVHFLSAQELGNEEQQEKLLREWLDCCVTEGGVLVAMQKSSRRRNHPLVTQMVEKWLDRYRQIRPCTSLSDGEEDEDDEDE
In short: as §1

YOD1 = target: T5, YOD1 (UniProt Q5VVQ6)
T5 sequence (whole entry): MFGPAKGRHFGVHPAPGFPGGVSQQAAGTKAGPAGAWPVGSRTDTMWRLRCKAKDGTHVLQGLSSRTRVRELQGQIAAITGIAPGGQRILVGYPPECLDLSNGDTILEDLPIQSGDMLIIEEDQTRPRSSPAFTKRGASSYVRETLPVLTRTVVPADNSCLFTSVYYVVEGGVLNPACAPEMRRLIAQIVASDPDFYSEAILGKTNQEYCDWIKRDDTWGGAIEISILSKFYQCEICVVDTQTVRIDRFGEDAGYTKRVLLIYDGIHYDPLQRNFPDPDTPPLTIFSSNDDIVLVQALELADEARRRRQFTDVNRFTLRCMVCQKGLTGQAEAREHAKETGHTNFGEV
In short: as §1

Measured: log2 ratio of Biotin-Ahx-Ub-VS probe labelling

USP9X, sequence (Q93008 whole entry, the tested form may be a part): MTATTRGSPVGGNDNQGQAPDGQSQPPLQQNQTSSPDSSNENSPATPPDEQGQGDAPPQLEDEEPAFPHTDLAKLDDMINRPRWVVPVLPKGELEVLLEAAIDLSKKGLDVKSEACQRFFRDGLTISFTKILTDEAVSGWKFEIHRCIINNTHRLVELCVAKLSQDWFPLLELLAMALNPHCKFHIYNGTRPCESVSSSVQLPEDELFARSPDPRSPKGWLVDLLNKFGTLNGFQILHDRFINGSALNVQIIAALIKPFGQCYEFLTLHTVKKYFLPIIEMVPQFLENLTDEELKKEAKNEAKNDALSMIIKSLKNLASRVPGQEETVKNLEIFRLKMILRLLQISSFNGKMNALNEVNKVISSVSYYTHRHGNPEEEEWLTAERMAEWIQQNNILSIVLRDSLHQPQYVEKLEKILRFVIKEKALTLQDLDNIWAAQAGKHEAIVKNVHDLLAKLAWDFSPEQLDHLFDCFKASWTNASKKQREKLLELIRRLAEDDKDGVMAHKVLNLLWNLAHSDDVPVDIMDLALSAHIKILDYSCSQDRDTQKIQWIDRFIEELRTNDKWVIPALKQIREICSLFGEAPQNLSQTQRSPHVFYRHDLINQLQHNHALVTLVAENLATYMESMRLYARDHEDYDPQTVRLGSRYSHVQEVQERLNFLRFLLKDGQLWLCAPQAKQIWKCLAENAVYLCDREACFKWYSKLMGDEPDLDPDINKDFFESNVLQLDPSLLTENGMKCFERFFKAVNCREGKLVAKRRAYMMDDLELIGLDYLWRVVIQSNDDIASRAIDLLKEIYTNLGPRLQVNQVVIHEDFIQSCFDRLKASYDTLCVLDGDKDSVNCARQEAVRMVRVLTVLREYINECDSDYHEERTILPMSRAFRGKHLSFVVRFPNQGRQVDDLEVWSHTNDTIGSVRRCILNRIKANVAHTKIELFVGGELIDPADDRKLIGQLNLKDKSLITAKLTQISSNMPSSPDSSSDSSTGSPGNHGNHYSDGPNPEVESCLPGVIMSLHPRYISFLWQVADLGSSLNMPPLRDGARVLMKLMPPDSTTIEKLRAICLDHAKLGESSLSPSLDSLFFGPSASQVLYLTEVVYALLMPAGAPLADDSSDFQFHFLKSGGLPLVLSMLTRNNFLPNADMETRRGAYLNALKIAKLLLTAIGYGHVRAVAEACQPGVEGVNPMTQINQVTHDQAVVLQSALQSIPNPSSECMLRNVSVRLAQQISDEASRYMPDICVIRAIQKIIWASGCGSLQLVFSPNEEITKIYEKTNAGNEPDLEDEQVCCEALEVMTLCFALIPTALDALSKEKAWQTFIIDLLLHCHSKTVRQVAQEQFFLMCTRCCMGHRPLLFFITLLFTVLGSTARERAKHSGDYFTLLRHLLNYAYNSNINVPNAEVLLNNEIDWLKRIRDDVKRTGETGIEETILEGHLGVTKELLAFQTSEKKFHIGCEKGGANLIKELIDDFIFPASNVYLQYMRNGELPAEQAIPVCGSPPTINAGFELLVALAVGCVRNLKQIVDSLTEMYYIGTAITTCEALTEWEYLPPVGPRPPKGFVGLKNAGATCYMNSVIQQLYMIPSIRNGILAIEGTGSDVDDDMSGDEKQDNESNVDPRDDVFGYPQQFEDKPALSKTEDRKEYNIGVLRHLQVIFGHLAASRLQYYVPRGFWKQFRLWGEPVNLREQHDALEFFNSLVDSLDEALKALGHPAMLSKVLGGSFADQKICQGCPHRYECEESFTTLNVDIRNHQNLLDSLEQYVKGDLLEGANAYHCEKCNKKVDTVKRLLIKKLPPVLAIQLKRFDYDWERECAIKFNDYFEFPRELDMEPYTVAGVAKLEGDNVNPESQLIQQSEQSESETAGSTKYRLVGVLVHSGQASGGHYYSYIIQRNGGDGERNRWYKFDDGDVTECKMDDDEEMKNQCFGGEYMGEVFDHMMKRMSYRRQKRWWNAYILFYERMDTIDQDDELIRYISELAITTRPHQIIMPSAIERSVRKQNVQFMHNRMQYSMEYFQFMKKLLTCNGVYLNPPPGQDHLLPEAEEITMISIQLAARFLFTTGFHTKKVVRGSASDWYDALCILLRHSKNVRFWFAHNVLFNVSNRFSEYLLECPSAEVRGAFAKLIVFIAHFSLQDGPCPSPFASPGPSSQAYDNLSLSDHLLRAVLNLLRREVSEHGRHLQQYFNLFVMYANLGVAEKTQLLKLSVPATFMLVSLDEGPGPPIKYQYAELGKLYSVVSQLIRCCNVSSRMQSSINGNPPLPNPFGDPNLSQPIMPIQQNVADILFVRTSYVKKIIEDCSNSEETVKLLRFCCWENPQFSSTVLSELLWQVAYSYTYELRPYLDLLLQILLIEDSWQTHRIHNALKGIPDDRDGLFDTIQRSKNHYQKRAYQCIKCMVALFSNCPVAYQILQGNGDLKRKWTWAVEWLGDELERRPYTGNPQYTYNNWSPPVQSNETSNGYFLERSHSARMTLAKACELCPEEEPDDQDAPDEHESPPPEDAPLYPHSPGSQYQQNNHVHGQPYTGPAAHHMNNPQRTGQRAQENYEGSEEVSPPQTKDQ
UniProt P51784, sequence (P51784 whole entry): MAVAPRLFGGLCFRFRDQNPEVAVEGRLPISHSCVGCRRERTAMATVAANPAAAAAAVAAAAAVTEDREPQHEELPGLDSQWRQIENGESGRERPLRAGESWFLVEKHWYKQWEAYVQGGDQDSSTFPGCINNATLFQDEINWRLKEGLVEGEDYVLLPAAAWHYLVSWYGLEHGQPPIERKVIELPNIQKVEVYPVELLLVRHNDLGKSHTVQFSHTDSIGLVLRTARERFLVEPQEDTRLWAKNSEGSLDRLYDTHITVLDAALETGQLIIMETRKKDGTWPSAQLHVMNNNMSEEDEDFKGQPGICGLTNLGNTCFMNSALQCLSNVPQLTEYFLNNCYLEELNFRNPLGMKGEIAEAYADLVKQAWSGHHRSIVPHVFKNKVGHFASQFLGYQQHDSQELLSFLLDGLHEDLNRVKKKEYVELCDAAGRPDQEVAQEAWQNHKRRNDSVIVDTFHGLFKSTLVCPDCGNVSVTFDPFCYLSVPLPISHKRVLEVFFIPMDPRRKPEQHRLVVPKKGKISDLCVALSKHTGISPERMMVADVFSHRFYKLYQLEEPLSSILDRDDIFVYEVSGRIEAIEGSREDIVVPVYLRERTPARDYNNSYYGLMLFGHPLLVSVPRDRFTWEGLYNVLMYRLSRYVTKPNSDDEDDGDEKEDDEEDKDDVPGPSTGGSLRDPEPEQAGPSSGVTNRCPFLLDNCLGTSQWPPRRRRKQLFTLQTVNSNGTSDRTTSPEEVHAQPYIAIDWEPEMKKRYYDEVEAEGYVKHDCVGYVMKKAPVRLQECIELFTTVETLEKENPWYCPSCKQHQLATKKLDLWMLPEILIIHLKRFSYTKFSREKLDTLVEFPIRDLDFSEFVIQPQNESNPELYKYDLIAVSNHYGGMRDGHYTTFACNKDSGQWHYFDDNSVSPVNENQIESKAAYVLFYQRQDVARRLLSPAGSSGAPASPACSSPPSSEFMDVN
UniProt O00487, sequence (O00487 whole entry): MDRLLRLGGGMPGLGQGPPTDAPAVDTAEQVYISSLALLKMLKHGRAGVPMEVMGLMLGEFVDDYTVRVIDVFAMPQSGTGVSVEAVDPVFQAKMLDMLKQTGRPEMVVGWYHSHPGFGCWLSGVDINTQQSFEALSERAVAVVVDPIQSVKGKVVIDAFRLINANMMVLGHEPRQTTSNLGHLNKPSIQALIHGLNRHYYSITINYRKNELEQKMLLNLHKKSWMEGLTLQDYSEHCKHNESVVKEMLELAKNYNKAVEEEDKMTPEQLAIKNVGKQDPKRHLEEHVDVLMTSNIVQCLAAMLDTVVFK

Cc1ccc(C(=O)NCCNC(=O)CCl)cc1
inactive: USP9X -0.316 | UniProt O00487 -0.0816 | UniProt O00507 -0.256 | UniProt P51784 0.00304 | UniProt Q5T2D3 -0.199 | UniProt Q8TE49 -0.373 | UniProt Q9P2H5 -0.35 | UniProt Q9UGI0 -0.456 | YOD1 -0.0895
